# Experimental data: paper PMC4336329 (PLoS ONE, 2015)
# Hit rate of the full screen: of about 310,000 compounds, about 14,000 (4.5%) showed an effect of 50% or more. The effect is printed as a negative number. The list comes from a sample in which strong results are over-represented; it also holds similar structures and randomly drawn compounds.
# Biological target: human ether-à-go-go-related gene (hERG) potassium channel (human, UniProt Q12809)
# Experiment: primary screen, population patch clamp on CHO cells stably expressing hERG; higher = less effect of the substance
# 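Also: peak tail current of the secondary pulse compared with the same well before compound.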
# Chain of human ether-à-go-go-related gene (hERG) potassium channel (Q12809 whole entry, looked up): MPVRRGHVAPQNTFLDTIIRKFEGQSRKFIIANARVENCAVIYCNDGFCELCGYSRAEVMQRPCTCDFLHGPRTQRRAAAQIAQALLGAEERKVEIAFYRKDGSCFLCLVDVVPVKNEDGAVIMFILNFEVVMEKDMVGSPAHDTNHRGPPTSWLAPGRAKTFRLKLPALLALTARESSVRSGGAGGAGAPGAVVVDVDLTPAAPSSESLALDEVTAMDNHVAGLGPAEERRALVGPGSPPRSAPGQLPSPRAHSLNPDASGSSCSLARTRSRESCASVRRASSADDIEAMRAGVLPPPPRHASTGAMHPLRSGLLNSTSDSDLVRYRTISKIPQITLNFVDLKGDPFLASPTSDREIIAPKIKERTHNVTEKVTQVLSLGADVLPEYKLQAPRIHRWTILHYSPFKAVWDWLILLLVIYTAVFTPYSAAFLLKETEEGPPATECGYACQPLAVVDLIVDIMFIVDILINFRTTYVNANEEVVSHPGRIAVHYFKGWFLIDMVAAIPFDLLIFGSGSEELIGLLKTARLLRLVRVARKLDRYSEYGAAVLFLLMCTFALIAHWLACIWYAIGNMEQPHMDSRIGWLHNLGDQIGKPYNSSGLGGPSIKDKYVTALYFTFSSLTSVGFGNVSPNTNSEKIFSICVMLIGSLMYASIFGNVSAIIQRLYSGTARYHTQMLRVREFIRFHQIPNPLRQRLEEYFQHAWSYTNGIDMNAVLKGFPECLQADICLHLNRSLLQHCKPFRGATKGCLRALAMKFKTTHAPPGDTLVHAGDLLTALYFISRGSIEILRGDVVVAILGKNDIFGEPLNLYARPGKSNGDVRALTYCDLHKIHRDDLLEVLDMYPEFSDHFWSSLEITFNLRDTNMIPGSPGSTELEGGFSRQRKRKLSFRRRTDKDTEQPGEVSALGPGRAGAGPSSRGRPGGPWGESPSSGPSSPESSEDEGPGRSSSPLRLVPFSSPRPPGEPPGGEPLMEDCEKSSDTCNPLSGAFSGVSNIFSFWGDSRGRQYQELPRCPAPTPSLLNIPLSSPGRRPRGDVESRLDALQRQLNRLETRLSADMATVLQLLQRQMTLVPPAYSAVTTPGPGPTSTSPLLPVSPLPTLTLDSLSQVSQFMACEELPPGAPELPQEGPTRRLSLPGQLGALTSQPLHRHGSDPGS
row,Structure (SMILES),"hERG current change (%, negative = inhibition) at 10uM"
1,CC1CCN(c2oc(-c3ccco3)nc2S(=O)(=O)c2ccccc2)CC1,-6.14%
2,O=C(Nc1cccc(C(F)(F)F)c1)C(SCCO)c1ccccc1 (stereo not drawn),-4.8%
3,COc1ccc(/C=N/n2cnc3c([nH]c4ccc(F)cc43)c2=O)cc1CN1CCCC1,-68%
4,O=C(O)c1ccccc1C(=O)NC1CCN(c2nccc(C(F)(F)F)n2)CC1,9.16%
5,CN1CCN(c2cc([N+](=O)[O-])ccc2Cl)CC1,-23.3%
6,CCCCCOc1ccc2oc(=O)c3c(c2c1)CCCN3C(=O)CN1CCCC(C(=O)OCC)C1 (stereo not drawn),-0.3%
7,CCCc1nc2c(C)cc(C)cc2c(N)c1CC,-59.2%
8,N#Cc1ccc(OCC(=O)OCC(=O)Nc2ccc(N3CCOCC3)cc2)cc1,-15.3%
9,C=CCn1c(=O)c2ccccc2n2c(SCc3c(C(=O)OCC)oc4ccccc34)nnc12,-56.1%
10,Cn1nc(C(=O)Nc2ccccc2N2CCOCC2)ccc1=O,-24.4%
11,Cc1noc(C)c1COC(=O)CCN1c2ccccc2Sc2ccccc21,7.54%
12,CCOC(=O)C1CCN(S(=O)(=O)c2cccc(-c3cn4cc(Cl)ccc4n3)c2)CC1,-58%
13,COc1ccc(-c2[nH]ncc2CN2CCC(C(=O)N3CCOCC3)CC2)c(F)c1,5.23%
14,CN1CCN(c2ccc(S(=O)(=O)N3CCCCC3)cc2NC(=O)CCc2ccccc2)CC1,-53.3%
15,COc1ccc(CNC(=O)CCSCc2cccc(Cl)c2)cc1,-17%
16,CCC(C)(C(=O)NC1CCCCC1)N(C(=O)CC1NC(=O)NC1=O)c1c(C)n(C)n(-c2ccccc2)c1=O (stereo not drawn),12.8%
17,Cc1ccc(NC(=O)Cn2cnc3ccccc32)cc1C,-3.44%
18,CN1CCN(S(=O)(=O)c2cccc([N+](=O)[O-])c2)CC1,18.7%
19,CO/N=C(\N)c1nonc1N,0.407%

row,Structure (SMILES),"hERG current change (%, negative = inhibition) at 10uM"
1,Cc1ccccc1NC(=O)c1cccc(S(=O)(=O)N2CCOCC2)c1,31.9%
2,CCOC(=O)/C=c1\s/c(=C(\C#N)C(=O)NC)n(-c2ccccc2)c1=O,10.6%
3,COc1ccc(-n2ccc(=O)c3c2CCCC3=O)cc1,13.5%
4,CC(C)C[C@H]1CN=C(Nc2ccccc2)N1CCC1CCCC1,-51.5%
5,O=S1(=O)c2ccccc2N=NN1Cc1ccc(Cl)cc1,16.1%
6,Cn1ccs/c1=N\C(=O)Nc1cccc(Cl)c1,0.433%
7,Cl.OC(CNCc1ccccc1)COCc1ccc(Cl)cc1 (stereo not drawn),-50.3%
8,COC(=O)c1ccccc1OCCCN(C)C.O=C(O)C(=O)O,-17.4%
9,Cc1cccc(-n2nnc(C(=O)NCc3ccco3)c2N)c1,-10.2%
10,COC(=O)C1=CN(CCOC23CC4CC(CC(C4)C2)C3)C=C(C(=O)OC)C1c1ccsc1,10%
11,CC(=O)NCCCC(=O)NN1C(=S)N(Cc2ccccc2)C(=O)C1CC(=O)Nc1cccc(C)c1 (stereo not drawn),8.8%
12,O=C(C1CCN(S(=O)(=O)c2cccc3nsnc23)CC1)N1CCCCC1,2.03%
13,CC(C)n1c(SCc2ccc(Cl)cc2)nc2c1c(=O)[nH]c(=O)n2C,18.5%
14,CCOC(=O)c1c(NC(C)=O)sc2c(O)c(Br)ccc12,6.88%
15,COc1ccc(C(=O)C2CCN(C(=O)c3ccc(C)cc3)CC2)cc1,-66.3%
16,O=C(C1CCOCC1)N1CCCC(N2CCN(c3ccc(F)cc3)CC2)C1 (stereo not drawn),-3.64%
17,COc1ccccc1NC(=O)N1CCN(c2ccnc3cc(Cl)ccc23)CC1,-80.5%
18,COc1cccc(CN2CC(C(=O)NCc3ccc(C)c(F)c3)CCC2=O)c1 (stereo not drawn),-40.8%
19,O=C(NC(=S)N1CCN(C/C=C/c2ccccc2)CC1)c1ccco1,-35%

row,Structure (SMILES),"hERG current change (%, negative = inhibition) at 10uM"
1,COc1ccc(NC(=O)CCNS(=O)(=O)c2ccc(NC(C)=O)cc2)cc1Cl,22.8%
2,CC1(C)Cc2nc3scc(NC(=O)c4ccccc4)c3cc2CO1,-0.679%
3,Cc1nc(Nc2nc3ccccc3o2)nc(C)c1C,10.3%
4,O=C(Nc1c2c(nn1-c1ccccc1)CS(=O)(=O)C2)C1CCCC1,-0.437%
5,Cc1cccc(OCC(=O)N2CCN(C(=O)c3ccc([N+](=O)[O-])cc3)CC2)c1,-68.8%
6,S=C(Cc1ccc(-c2ccccc2)cc1)N1CCOCC1,-11.9%
7,O=C(NC(=S)Nc1cc(Cl)ccc1N1CCOCC1)c1ccc(-c2cccc(Cl)c2)o1,8.91%
8,CC(Cc1cnccn1)NCc1c(C(=O)N2CCCCCCC2)nc2ccc(Cl)cn12 (stereo not drawn),-12.8%
9,Cc1ccc(C)c(N2CC(O)(c3cccs3)[N+]3=C2CCCC3)c1.[Br-] (stereo not drawn),-23%
10,CCOc1ccc2nc(NC(=O)c3cnccn3)sc2c1,2.76%
11,CC(=O)Nc1ccc(CN2CCN(CCc3ccccc3)C(CCO)C2)cc1 (stereo not drawn),-51.8%
12,COc1cc2c(C(=O)OCCN(C)C)c(CSc3ccccc3)n(C)c2cc1Br,5.67%
13,CCOc1ccccc1NC(=O)CSc1ccc2nnc(-c3cccnc3)n2n1,-61.9%
14,Cc1ccc(C)c(OC(C)C(=O)Nc2nccs2)c1 (stereo not drawn),3.8%
15,COc1cc2c(C(=O)N3CCN(C)CC3)c(C)n(-c3ccccc3)c2cc1Br,-54.7%
16,Cc1ccc(S(=O)(=O)/C(C#N)=C/c2c(N3CC(C)OC(C)C3)nc3c(C)cccn3c2=O)cc1 (stereo not drawn),-28.1%
17,CCN(CC(=O)Nc1c(F)cccc1F)C(=O)c1ccc(C2SCCS2)cc1,0.0972%
18,Cn1nc(C(=O)N2CCN(S(=O)(=O)c3ccccc3)CC2)c2ccccc2c1=O,-23%
19,CN(CC(=O)Nc1ccc(N2CCOCC2)cc1)C(=O)CCNC(=O)c1ccc(Br)cc1,3.43%
